Screen size: about 2,500 compounds; about 45 (2%) were called active. Cut-off read from the data, not from the text of the source: active = inhibition mostly above about 45% (no sharp cut-off); inactive = mostly below about 37%. The sample as a whole holds a higher share of actives than the screen did.
Assay: anti-Giardia activity of synthetic compounds – Compounds Australia Scaffold Library subset, 24/48 h, primary screen (AID 1794835);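 for inhibition: 0% = parasite counts in DMSO vehicle wells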
Conditions: Giardia lamblia BRIS/91/HEPU/1279 trophozoite counts, imaging, at 10 µM
[1] = measured here: growth inhibition at 24 h, stronger effect = higher value

In the case of `Cc1ccc(NC(=O)c2ccc(=O)n(CCN3CCOCC3)n2)cc1`, the inhibition (stronger effect = higher value) is reported as 2.3% (inactive) and the inhibition [1] is reported as 1.4%.

With `Cc1ccc(NC(=O)c2cc3c(Cl)ccc4c3n2CCO4)cc1` the inhibition (stronger effect = higher value) was 49.3% (active) and the inhibition [1] was 30.6%.

For `Cc1ccc(NC(=O)C2=NN(CC(=O)Nc3ccc4c(c3)OCCO4)C(=O)CC2)cc1`, the inhibition was “inactive”.

For `CCOc1ccc(NC(=O)CN2C(c3ccc(C)cc3)=CC(c3ccccc3)n3nnnc32)cc1` (stereo not drawn), the inhibition was “inactive”.

With `CCN(CC)CCN1C(=O)C(O)=C(C(=O)c2cccs2)C1c1ccc(C)o1` (stereo not drawn) the inhibition (stronger effect = higher value) was 15% (inactive).

With `O=c1ccc(-c2nnco2)cn1Cc1ccc(F)c2cccnc12` the inhibition was “inactive”.

For `CC1CCN(C(=O)c2oc3ccccc3c2NC(=O)c2ccc([N+](=O)[O-])o2)CC1`, the inhibition (stronger effect = higher value) was 95.2% (active) and the inhibition [1] was 87.8%.

With `CC1CCN(C(=O)c2n[nH]c(=O)c3ccccc23)CC1` the outcome was “inactive” and the inhibition [1] was 4%.

With `Cc1ccc(NC(=O)c2oc3ccccc3c2NC(=O)c2ccccc2)cc1` the inhibition (stronger effect = higher value) was 1.2% (inactive).

In the case of `Cn1cc(S(=O)(=O)N2CCN(C(=O)Cc3c[nH]c4ccccc34)CC2)cc1C(N)=O`, the inhibition is reported as “inactive”.

In the case of `Cc1cc(NCc2ccccc2CN2CCCC2)nc(-c2ccncc2)n1`, the inhibition is reported as “inactive”.

With `COc1ccccc1N1CCN(C(=O)c2cc(C3CC3)[nH]n2)CC1` the outcome was “inactive” and the inhibition [1] was 9.6%.

With `COc1ccccc1N1CCN(C(=O)c2cc3c(C)nn(-c4ccc(C)cc4)c3s2)CC1` the inhibition (stronger effect = higher value) was 65.7% (active) and the inhibition [1] was 48%.

For `Cc1nn(-c2ccccc2)c2sc(C(=O)N3CCCCC3)cc12`, the inhibition (stronger effect = higher value) was 39.6% (active) and the inhibition [1] was 21.1%.

With `Cc1nn(Cc2ccccc2)c2sc(C(=O)N3CCN(C(=O)N4CCCCC4)CC3)cc12` the inhibition (stronger effect = higher value) was 14% (inactive).

With `Cc1nn(-c2ccc(F)cc2)c2sc(C(=O)N3CCCCC3C(N)=O)cc12` (stereo not drawn) the inhibition was “inactive”.

For `COc1ccccc1N1CCN(C(=O)c2ccc3[nH]c(C)c(C)c3c2)CC1`, the inhibition (stronger effect = higher value) was 36.6% (inactive).

With `Cc1ccc(-c2ncc(C(=O)NC3CCCCCC3)c(C)n2)cc1` the outcome was “inactive” and the inhibition [1] was 6.7%.

For `COc1cccc(CNC(=O)Cn2ccc3sccc3c2=O)c1`, the inhibition (stronger effect = higher value) was 6.6% (inactive) and the inhibition [1] was 0.5%.

In the case of `COc1cccc(N2CCN(C(=O)C3CCN(c4nc(NC(C)=O)ns4)CC3)CC2)c1`, the inhibition (stronger effect = higher value) is reported as 16.2% (inactive) and the inhibition [1] is reported as 7.9%.

In the case of `CCCc1cc(N2CCOCC2)n2nc(C)c(-c3ccccc3)c2n1`, the inhibition (stronger effect = higher value) is reported as 20.2% (inactive).

For `Cc1cc(NC(=O)CN2c3ccccc3NC3=C(C(=O)CC(C)(C)C3)C2c2ccccc2)no1` (stereo not drawn), the inhibition was “inactive”.

For `Cn1cnc2onc(C(=O)NC3CCCCC3)c2c1=O`, the inhibition was “inactive”.

With `O=S(=O)(c1cccc(F)c1)N1CC(OCc2cccc(F)c2)C1` the inhibition (stronger effect = higher value) was 10% (inactive) and the inhibition [1] was 1.5%.

For `Cc1nc2sccn2c1-c1nc(-c2ccccc2)c(C(=O)c2ccc3c(c2)NC(=O)CO3)s1`, the inhibition (stronger effect = higher value) was 7% (inactive) and the inhibition [1] was 1.6%.

For `Nc1c(-c2nc(-c3ccccc3)cs2)c2ccccn2c1C(=O)c1ccc2c(c1)OCO2`, the inhibition (stronger effect = higher value) was 83.1% (active) and the inhibition [1] was 63.2%.

For `COc1ccc(C(=O)c2c(N)c(-c3nc(-c4cc(OC)ccc4OC)cs3)c3ccccn23)cc1`, the outcome was “inactive” and the inhibition [1] was 3.8%.

For `COc1cccc(C(=O)N2CCN(CC3CCCO3)CC2)c1` (stereo not drawn), the inhibition was “inactive”.

For `CCOc1ccc(NC(=O)N2Cc3cccn3-c3ccccc32)cc1`, the inhibition was “inactive”.

For `CN1CCCN(c2ncnc3cc(Cl)ccc23)CC1`, the inhibition was “inactive”.

In the case of `COc1ccc(-c2csc(-n3nccc3C(F)(F)F)n2)cc1OC`, the inhibition (stronger effect = higher value) is reported as 27.9% (inactive) and the inhibition [1] is reported as 8%.

For `N=C1C(c2nc(-c3ccc(Cl)cc3)cs2)=C(O)CN1CCc1ccccc1`, the inhibition was “inactive”.

With `COc1ccc(-c2csc(C3=C(O)CN(CC(C)(C)CN(C)C)C3=N)n2)cc1OC` the inhibition (stronger effect = higher value) was 76.8% (active) and the inhibition [1] was 23.9%.

In the case of `Cc1ccc(COCc2nn(C)c3c2CN(C(=O)Nc2ccccc2)CC3)cc1`, the outcome is reported as “inactive” and the inhibition [1] is reported as 4.7%.

With `CCn1cc(C(=O)NCc2ccccc2)c(=O)c2ccc(C)nc21` the inhibition (stronger effect = higher value) was 6.1% (inactive) and the inhibition [1] was 8.9%.

For `Cc1ncncc1C(=O)N1CCN(CC(O)C(C)(C)C)CC1` (stereo not drawn), the inhibition was “inactive”.

In the case of `COc1ccc(NC(=O)N2CCN(c3cc(C)nc(N4CCOCC4)n3)CC2)cc1`, the inhibition (stronger effect = higher value) is reported as 44.4% (inactive) and the inhibition [1] is reported as 12.7%.

For `COc1ccc(Nc2cc(C)nc(N3CCN(C(=O)Nc4cccc(OC)c4)CC3)n2)cc1`, the inhibition (stronger effect = higher value) was 86.6% (active) and the inhibition [1] was 49.4%.

For `COc1ccc(Nc2cc(C)nc(N3CCN(C(=O)c4ccccc4)CC3)n2)cc1`, the inhibition (stronger effect = higher value) was 29.3% (inactive) and the inhibition [1] was 5.55%.

In the case of `CN(C)C(=O)CN1CCCN(Cc2ncc(C(C)(C)C)o2)CC1`, the inhibition (stronger effect = higher value) is reported as 1.9% (inactive) and the inhibition [1] is reported as 6.5%.

In the case of `CCN(Cc1ccccc1)C(=O)c1cc(-c2ccccc2)n[nH]1`, the inhibition (stronger effect = higher value) is reported as 36.1% (inactive) and the inhibition [1] is reported as 19.1%.

With `Cc1noc(C)c1S(=O)(=O)N1CCC(C(=O)NCC(c2ccccc2)N(C)C)CC1` (stereo not drawn) the outcome was “inactive” and the inhibition [1] was 10.5%.

In the case of `Cc1nn(C)c2sc(C(=O)N3CCN(S(=O)(=O)c4ccc(Br)cc4)CC3)cc12`, the inhibition (stronger effect = higher value) is reported as 10.6% (inactive).

In the case of `CCOc1ccc(C(=O)Nc2ccc(-c3nnc4n3CCCCCC4)cc2)cc1`, the inhibition is reported as “inactive”.

In the case of `COc1ccc2c(c1)CCc1c-2noc1-c1ccc(NC(=O)c2cc(C)nn2C)cc1`, the inhibition is reported as “inactive”.

For `COc1ccc(NC(=O)c2ccc(-c3cc(NC4CCCCC4)ncn3)cc2)cc1`, the inhibition (stronger effect = higher value) was 51% (active) and the inhibition [1] was 17.1%.

For `Cc1ccc(CNC(=O)N2CCN(C3=CC4=NCC(C)N4C=N3)CC2)cc1` (stereo not drawn), the inhibition (stronger effect = higher value) was 11.9% (inactive) and the inhibition [1] was 18.7%.

For `Cc1ccc2c(c1)NC(c1ccc(C)o1)=NC(c1cccs1)=N2`, the inhibition (stronger effect = higher value) was 54.6% (active) and the inhibition [1] was 15.2%.

For `Fc1ccc(C2=Nc3ccc(Cl)cc3NC(c3cccs3)=N2)cc1`, the outcome was “inactive” and the inhibition [1] was 23%.

In the case of `CCn1c(C2CCN(C(=O)c3ccc(Br)cc3)C2)nc2cccnc21` (stereo not drawn), the inhibition is reported as “inactive”.

With `CCCn1c(=O)c(C)nc2cc(-c3noc(-c4cccc(NC(=O)c5ccco5)c4)n3)ccc21` the inhibition was “inactive”.

In the case of `COc1cc(OC)c(N2CC(C(=O)N3CCc4sccc4C3)CC2=O)cc1Cl` (stereo not drawn), the inhibition is reported as “inactive”.

In the case of `O=[N+]([O-])c1cc(F)ccc1Sc1nnc(N2CCOCC2)s1`, the inhibition (stronger effect = higher value) is reported as 60.8% (active) and the inhibition [1] is reported as 30.9%.

With `C1CCC(Sc2nnc(N3CCOCC3)s2)C1` the inhibition was “inactive”.

For `O=[N+]([O-])c1ccccc1Sc1nnnn1C1CCOCC1`, the inhibition (stronger effect = higher value) was 8.6% (inactive) and the inhibition [1] was 6.15%.

For `CCCC(=O)Nc1ccc2nc(N3CCCC3)cc(C(=O)O)c2c1`, the inhibition was “inactive”.

In the case of `COc1ccc(CN2CCN(C(=O)c3c(C)oc4c3C3=NCCN3C=N4)CC2)c(OC)c1OC`, the inhibition (stronger effect = higher value) is reported as 7.4% (inactive) and the inhibition [1] is reported as 3%.

— PubChem BioAssay AID1794835 (Parasite Biology Lab, Institute for Biomedicine and …, 2023)
